# Reference: PubChem BioAssay (NCI)
# About 79,000 compounds went through this panel and 15% of them were active in at least one assay; those are over-represented in the sample as a whole. Unmarked numbers belong to inactive results. Active and inactive are the calls of the source. Cut-off read from the data, not from the text of the source: active = growth inhibition above about 70%; inactive = the rest.
# Legend:
# [1] = NCI Yeast Anticancer Drug Screen. Data for the rad50 strain (AID 155);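 note: 0% = growth of vehicle-only cultures of the same strain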; conditions: S. cerevisiae rad50 strain growth inhibition; at 50.0 µM; hits give high values
# Summary of the method: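 Growth of the mutant yeast was measured after compound exposure and referenced to vehicle-treated cultures.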
# [2] = NCI Yeast Anticancer Drug Screen. Data for the mec2-1 strain (AID 157); conditions: S. cerevisiae mec2-1 strain, at 50.0 µM, hits give high values
# Summary of the method: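 Mutant yeast (mec2-1) grown with compound; growth inhibition relative to vehicle control reported.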
# [3] = NCI Yeast Anticancer Drug Screen. Data for the sgs1 mgt1 strain (AID 161);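 note: 0% = growth of cultures given vehicle only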; conditions: S. cerevisiae sgs1 mgt1 strain, at 50.0 µM, hits give high values
# Summary of the method: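 Yeast cells carrying a defined DNA-repair defect were exposed to test compounds. Growth inhibition was measured relative to vehicle-treated controls.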
# [4] = NCI Yeast Anticancer Drug Screen. Data for the cln2 rad14 strain (AID 165);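 note: 0% = growth equal to vehicle treated cultures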; conditions: S. cerevisiae cln2 rad14 strain, at 50.0 µM, hits give high values
# Summary of the method: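 Readout is yeast growth inhibition versus vehicle-treated controls, using a strain with cln2 and rad14 alterations exposed to compound.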
# [5] = NCI Yeast Anticancer Drug Screen. Data for the bub3 strain (AID 167); conditions: S. cerevisiae bub3 mutant strain, at 50.0 µM, hits give high values
# Summary of the method: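 Whole-cell yeast assay. The mutant strain was incubated with compounds, and growth inhibition was determined by comparison with vehicle-treated cells.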
# [6] = NCI Yeast Anticancer Drug Screen. Data for the mlh1 rad18 strain (AID 175); conditions: S. cerevisiae mlh1 rad18 strain growth inhibition; at 50.0 µM; hits give high values
# Summary of the method: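 Genetically defined yeast (DNA repair-deficient) exposed to compounds; growth inhibition determined relative to vehicle.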
SMILES,growth inhibition [1],growth inhibition [2],growth inhibition [3],growth inhibition [4],growth inhibition [5],growth inhibition [6]
COc1cc(N=Nc2ccc([N+](=O)[O-])cc2)c([OH+]C)cc1[N+]#N.COc1cc(N=Nc2ccc([N+](=O)[O-])cc2)c([OH+]C)cc1[N+]#N.[Cl][Zn][Cl],7%,-1.05%,-2.1%,-3.15%,17.9%,12.6%
CCCCOC(=O)c1ccccc1C(=O)OCc1ccccc1,-3.45%,-11.7%,-2.85%,-43.7%,2.8%,-5.25%
CC(=O)OC(C)(C)/C=C/C(=O)[C@](C)(O)[C@H]1[C@H](O)C[C@@]2(C)[C@@H]3CC=C4[C@@H](C=C(O)C(=O)C4(C)C)[C@]3(C)C(=O)C[C@]12C,-4.6%,-36.5%,-14.6%,-10.8%,-15.7%,-16.1%
O=c1n(CC2CO2)c2ccccc2n1CC1CS1 (stereo unspecified),-7.4%,-36%,7%,-12.8%,-41.4%,1.7%
O=C(O)c1c(Cl)n(Cc2cc(Cl)ccc2Cl)c2ccccc12,4.5%,14.3%,19.9%,19.9%,11.3%,22.2%
C[C@]12CC[C@H]3[C@@H](CCC4=C(Br)C(=O)CC[C@@H]43)[C@@H]1CC[C@@H]2O,9.5%,2.3%,10.6%,-19.6%,2.5%,19.1%
[O-][n+]1c2ccccc2nc2ccccc21,62.1%,34%,26.9%,-9.55%,41.2%,55.7%
COc1ccc(S(=O)(=O)F)cc1N,-18.6%,-32.5%,-21.6%,4.35%,-14.3%,-22.4%
COP1(=S)OCC2CCC[C@@H]2O1 (stereo partly specified),-19.5%,-26.4%,-33%,3.2%,-21.9%,-32.1%
CC1(c2cccc(N(CCCl)CCCl)c2)NC(=O)NC1=O (stereo unspecified),25.1%,27.4%,13.2%,3.9%,19.9%,40.4%
[Pd].c1ccc([PH+](CC[PH+](c2ccccc2)c2ccccc2)c2ccccc2)cc1.c1ccc([PH+](CC[PH+](c2ccccc2)c2ccccc2)c2ccccc2)cc1,24.8%,12.8%,59.5%,15.1%,15.7%,24.2%
O=c1n(Cc2ccccc2)c2ccccc2n1CC1CS1 (stereo unspecified),55.5%,21.4%,62.9%,4.75%,15.8%,31.1%
NNC(=S)N/N=C(\C(=O)Nc1cccc(O)c1)C1C(=O)NC(=S)NC1=O,-6.65%,-10.6%,-13.7%,-0.05%,2.55%,-17.9%
CCN(CC)CCO,-4.1%,-4.9%,-9.6%,7.05%,15.2%,-23.6%
CCCCOC(N)=O,-34.6%,-11.6%,29.4%,-19.9%,0.1%,0.3%
CCOP(=O)(OCC)C(C#N)Cc1ccccc1OC (stereo unspecified),20.6%,4.15%,0.2%,-18.1%,3.3%,12.7%
Nc1noc(N)n1,-43%,-22.1%,-26.8%,-23.1%,-18.1%,-28.4%
CCOC(=O)C1C2(C)NC(=O)C1(Cc1ccccc1)c1cc(C)c(C)cc1O2 (stereo unspecified),-0.75%,16.5%,-11.8%,-6.15%,-3.3%,3.45%
[Se]=P(c1ccccc1)(N1CC1)N1CC1,33.2%,10.2%,11.8%,3.55%,-1.3%,6.85%
CC[CH2][Sn]([Br])([CH2]CC(=O)OC)[CH2]CC(=O)OC,16.5%,4.2%,50.1%,-19.9%,9.85%,12.1%
CC1=CC(=Nc2ccc(N(CCCl)CCCl)cc2)C=CC1=O,-6.1%,33.2%,-28.4%,14.2%,-7.9%,5.35%

SMILES,growth inhibition [1],growth inhibition [2],growth inhibition [3],growth inhibition [4],growth inhibition [5],growth inhibition [6]
CCOC(=O)C(Cc1ccc(N(CCCl)CCCl)cc1)NC(=O)C(C)NC(C)=O (stereo unspecified),0.45%,-7.3%,-15.5%,15.7%,-0.6%,7%
CS(=O)(=O)NC(=O)CBr,-26.1%,-23.6%,-12.8%,14.6%,-29.4%,-21.1%
Cc1ccc(S(=O)(=O)N/N=C(\CCN2CCCC2)CC(c2ccccc2)c2c(O)c3ccccc3oc2=O)cc1 (stereo unspecified),14.6%,9.1%,20.8%,21.8%,9.95%,17.6%
CCOP(=O)(OCC)/C(C#N)=C/c1ccc(C)o1,-34.2%,-13.3%,-49.6%,-7%,-19.8%,-41.6%
CCOC(=O)C(C[Si](C)(C)C)P(=O)(OCC)OCC (stereo unspecified),-24.6%,-21.9%,-58.4%,-28.6%,-26.7%,-33%
C=CCNC(=O)C(Br)C(C)C (stereo unspecified),-9.8%,-40.8%,-10.6%,22.9%,-26.9%,-8.2%
CC(=O)OC(C)(C)/C=C/C(=O)[C@](C)(O)[C@H]1[C@H](O)C[C@@]2(C)[C@@H]3CC=C4[C@@H](C[C@H](O)C(=O)C4(C)C)[C@]3(CO)C(=O)C[C@]12C,21.1%,-12.9%,15.3%,-7.8%,18.6%,18.9%
CCOP(=O)(CCN(C)C)OCC,-6.45%,3.55%,-4.4%,-27.7%,-7.9%,-0.45%
Cc1ccc2[nH]c(=S)n(-c3cccc(C(F)(F)F)c3)c(=O)c2c1,17.8%,6.35%,21.4%,20.7%,22.6%,16.5%
CN(C)c1ccc(C=O)cc1.[C-]#[O+].[C-]#[O+].[C-]#[O+].[Cr],-66.2%,-35.5%,-57.5%,1%,-18.4%,-38.9%
CC(=O)N(N=O)c1cc(Cl)ccc1Cl,-2.75%,-11.1%,3.15%,-2.15%,-5.5%,-1.45%
COc1cc2c(cc1OC)CC[N+](C)=C2,5.65%,-6.5%,13.8%,-2.45%,-2.4%,2.65%
CC([NH-])C[NH-].CC([NH-])C[NH-].[Cl-].[Cl-].[Co+3].[O-][Cl+3]([O-])([O-])O (stereo unspecified),37.5%,12.6%,40.5%,25.6%,16.9%,1.6%
C1=C(c2ccccc2)CCN(C2(c3ccccc3)CCCCC2)C1,-5.6%,0.75%,-4.2%,-33.5%,16.5%,9.35%
O=C(O)[C@H](O)[C@@H](O)C(=O)O.[Pb],7.05%,-4.35%,-2.9%,-36.9%,6.85%,-9.2%
C1C[N-]CC[N-]1.C1C[N-]CC[N-]1.[Zn],98.7% (active),99.5% (active),99.5% (active),98.8% (active),99.4% (active),99.3% (active)
O=C(O)CCC(=O)CCl,7%,1.35%,1.2%,-12.6%,0.9%,1%
COc1ccc(C)cc1C(CC(=O)O)CC(=O)N(CCCl)CCCl (stereo unspecified),39.6%,-2.45%,6.05%,17.7%,-1.95%,21.6%
CCCC(OP(=S)(OCC)OCC)c1ccc(Cl)cc1 (stereo unspecified),-22.5%,-1.5%,2.9%,-32.3%,39%,-1.15%
C=C(Br)C[N+]12CN3CN(CN(C3)C1)C2,-2%,-6.55%,2.15%,-6.95%,2.7%,-17.2%
